Here are results for one compound from PubChem BioAssay AID651625 (National Center for Advancing Translational Sciences (NCATS), 2012).

Unmarked numbers belong to inactive results.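 The calls were made as follows: active = inhibition of at least 60% at a 114 µM dose; inconclusive = inhibition from 30% up to under 60% at that dose; inactive = inhibition under 30% at 114 µM.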

Chain of Ubiquitin carboxyl-terminal hydrolase 5 (Homo sapiens) (P45974 whole entry, looked up): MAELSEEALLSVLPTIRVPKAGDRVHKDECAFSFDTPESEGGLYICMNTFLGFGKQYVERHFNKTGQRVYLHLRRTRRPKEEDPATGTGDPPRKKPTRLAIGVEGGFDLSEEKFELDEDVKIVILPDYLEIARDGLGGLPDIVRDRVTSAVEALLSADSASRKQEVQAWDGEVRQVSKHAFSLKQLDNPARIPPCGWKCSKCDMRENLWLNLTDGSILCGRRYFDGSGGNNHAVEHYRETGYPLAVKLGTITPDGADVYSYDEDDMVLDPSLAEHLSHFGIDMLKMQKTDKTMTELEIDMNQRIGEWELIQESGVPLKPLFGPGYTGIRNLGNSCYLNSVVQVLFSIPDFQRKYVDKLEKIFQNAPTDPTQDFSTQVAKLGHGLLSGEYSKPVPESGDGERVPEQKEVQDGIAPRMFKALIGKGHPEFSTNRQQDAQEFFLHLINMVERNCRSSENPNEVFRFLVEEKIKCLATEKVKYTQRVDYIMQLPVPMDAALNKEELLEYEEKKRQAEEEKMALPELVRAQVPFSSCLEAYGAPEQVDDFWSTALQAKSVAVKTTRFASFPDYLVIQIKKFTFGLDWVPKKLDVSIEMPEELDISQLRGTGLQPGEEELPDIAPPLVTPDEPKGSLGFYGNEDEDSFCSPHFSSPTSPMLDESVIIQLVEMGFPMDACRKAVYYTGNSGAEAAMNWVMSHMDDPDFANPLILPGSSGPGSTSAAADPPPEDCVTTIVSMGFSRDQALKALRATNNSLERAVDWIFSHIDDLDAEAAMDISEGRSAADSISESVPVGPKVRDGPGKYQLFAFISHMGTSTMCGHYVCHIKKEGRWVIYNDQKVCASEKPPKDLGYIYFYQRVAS

For the test, the target named is Ubiquitin carboxyl-terminal hydrolase 5 (Homo sapiens) (UniProt P45974). The test can be described thus: Inhibitors of USP1/UAF1: SAR in USP5 diubiquitin SDS-PAGE gel assay. The conditions noted are these: USP5 K63 diubiquitin cleavage, 1 h; series mostly up to 114 µM; inhibition: at the top concentration. The text has this:
Deubiquitinating enzymes (DUBs) are a class of enzymes that can cleave isopeptide bond formed between the C-terminal carboxylate of ubiquitin and a lysine side-chain amino group on the target protein. Among them, ubiquitin specific proteases (USPs) constitute the largest DUB family. Human USPs are emerging as promising targets for pharmacological intervention because of their connection to a number of human diseases, including prostate, colon and breast cancer (1, 2), pediatric acute lymphoblastic leukemia (3), and familial cylindromatosis (4). The advantage of inhibiting USPs lies in the potential specificity of therapeutic intervention that can lead to better efficacy and reduce nonspecific side effects. In a collaboration between the University of Delaware and the NIH Chemical Genomics Center, a high-throughput screen assay was developed to screen for USP1/UAF1 inhibitors (5). This assay is a selectivity assay that tested for activity in a USP5 diubiquitin SDS-PAGE gel assay and inactivity is the desired outcome for this assay. […]
The inhibition assay contains 5 nM USP5, 2 microM K63 linked diubiquitin, and inhibitors at varied concentrations (0.08 microM - 114 microM). […] The intensity of the individual diubiquitin and monoubiquitin band was quantified using Quantity One 4.3.1 (Biorad, Hercules, CA). The percentage of the conversion was determined and used to calculate the reaction rate. […]
In the case of `Cc1cnc(-c2ccccc2C(C)C)nc1NCc1ccc(-n2ccnn2)cc1`, the inhibition (usually the change of the read-out against control, counted positive when it falls) was 2%.
